Data taken from PubChem BioAssay.
Records with an inconclusive call do not appear. Calls of active or inactive are those of the source.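 How the source made its calls, unless noted: active means viability at or under a set limit in both replicates, limit being median viability minus 3 SD (cut at about 48% in these data, passing the limit was not always enough); inconclusive means at or under the limit in just one replicate; inactive means at or above the limit in both replicates.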

How the values were obtained:
[1] = reducers of endogenous Her2 protein level, primary screen, SKBR3 breast tumor cells, AlphaScreen, ATP viability (AID 461;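 active means Her2 level under about 52% in both replicate screens, with viability over 70% of control, limit read from the data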;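 on Her2 level: lower value means less Her2 protein in the cells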;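 on viability: percent of carrier control wells set as 100% viability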); settings: 18-24 h, measured here: SKBR3 viability, ATP luminescence, at 10 µM
[2] = target: Receptor tyrosine-protein kinase erbB-2 (Homo sapiens) (UniProt P04626); test: as above; settings: 18-24 h, at 10 µM, stronger effect = lower value
[3] = SK-BR-3 cell growth inhibitors, pilot screen, 24 h, human (AID 572;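 active means viability at or below 10% of carrier control in both of two separate runs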;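 further: compound exposure lasted between 18 and 24 h rather than exactly 24 h; 100% = carrier-treated control wells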); settings: SK-BR-3 viability, CellTiter-Glo luminescence, at 10 µM, stronger effect = lower value
[4] = HUVEC growth inhibition – cell-based, human, primary screen (AID 575;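 active means viability at or below 30% in both replicate assays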;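 further: 100% = median of untreated cell wells with 0.1% DMSO on each plate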); settings: HUVEC proliferation, CellTiter-Glo luminescence, 72 h; at 10 µM; stronger effect = lower value
[5] = growth inhibitors of H69AR lung tumor, primary screen, human, duplicate replicates (AID 580); settings: H69AR lung tumor cells viability, ATP luminescence, 72 h; at 10 µM; stronger effect = lower value;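 further: 100% = mean luminescence of untreated wells and 0% = no signal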
[6] = reversal of MRP1-mediated doxorubicin resistance, pilot screen, H69AR cells, doxorubicin co-treatment (AID 601;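 active means viability loss from added drug above about 55%, and viability with drug at most 40%, in both replicates, limit read from the data, passing the limit was not always enough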); settings: CellTiter-Glo, 72 h, at 10 µM; for differential viability (reversal): stronger effect = higher value
[7] = 384-well plate pilot, post-Golgi transport modulator project, inhibition of yeast transport mutant growth (AID 636; in the data active means inhibition above about 31%); settings: absorbance 615 nm, about 18 h, stronger effect = higher value
[8] = growth suppression of yeast trafficking mutant, preliminary HTS, modulators of trafficking downstream of Golgi apparatus project, 1536-format plate, OD 615 nm (AID 637; in the data active means inhibition above about 30%); settings: yeast transport mutant growth, absorbance 615 nm, 18 h; stronger effect = higher value
[9] = OD615 S. cerevisiae growth inhibition, permissive medium, pilot counter-assay, permissive growth control for S. cerevisiae lifespan shortening project (AID 705;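 active means growth inhibition above 25% in both replicates, a cutoff set 3 SD above the mean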); settings: OD615, 24 h, at 10 µM, stronger effect = higher value
[10] = Restrictive medium S. cerevisiae growth inhibition, OD615, pilot screen of yeast lifespan reduction project, restrictive growth control (AID 706;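 active means growth inhibition above a set limit, 3 SD over mean compound inhibition, in both replicates, cut at about 43% in these data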;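 further: modified DeaD lifespan yeast strain shifted to restrictive glucose medium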); settings: OD615, 48 h, at 10 µM, stronger effect = higher value
[11] = viability gain of MRP-1-high H69AR cells under doxorubicin, pilot screen, MRP-1 activator project, CellTiter-Glo, duplicate (AID 807;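 active means viability increase at or above a cutoff of the median across tested compounds plus 3 SD, cut at about 8.5% in these data, passing the limit was not always enough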;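 further: compound pretreatment 18-22 h then 72 h combined with doxorubicin; 0% = doxorubicin alone and 100% = vehicle without doxorubicin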); settings: H69AR viability with doxorubicin, CellTiter-Glo luminescence; at 10 µM; stronger effect = higher value
[12] = growth suppression of beta-catenin knockout HCT116, pilot screen, human colon tumor cells (AID 823;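 active means cell viability at or below a set limit in both duplicate runs, the limit being the all-compound median minus 4 SD, cut at about 23% in these data, passing the limit was not always enough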;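 further: 0% = wells killed by 20 µM Hyamine and 100% = untreated DMSO cell wells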); settings: CellTiter-Glo, 60 h, at 10 µM, stronger effect = lower value
[13] = growth suppression of PTEN-deleted HCT116, pilot screen, cell-based, HCT116 clonal line, CellTiter-Glo (AID 824;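 active means viability at or below 27.92% in each of two runs, the all-compound median minus 4 SD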;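 further: 0% = 20 µM Hyamine control and 100% = vehicle cell control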); settings: 60 h, at 10 µM, stronger effect = lower value
[14] = inhibitors of the yeast RAM network, pilot screen, dse1pr::URA3 reporter, 5-FOA selection (AID 869;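 active means inhibition over a set limit, the all-compound mean plus 3 SD, in both replicate runs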;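 further: 0% = DMSO wells with no growth and 100% = 10 µM 1-NA-PP1 with full growth; RAM network block rescues cells from 5-FOA so hits raise OD615 growth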); settings: S. cerevisiae dse1pr::URA3 5-FOA growth, OD615, 2 d; at 10 µM; stronger effect = higher value; strain carries analog-sensitive mutant Cbk1 kinase
[15] = RAM signaling pathway blockade in yeast – S. cerevisiae, Pdr1DBD-CYC8 efflux-inhibited sensitized strain, primary screen (AID 1298;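 active means RAM network inhibition above 8.4% in each of two replicates, 3 SD over the compound average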;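 further: 0% = DMSO untreated cells without growth and 100% = 10 µM 1-NA-PP1 full growth; higher means more yeast growth rescued from 5-FOA killing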); settings: S. cerevisiae cbk1-as DSE1-URA3 strain, 5-FOA growth OD615, 2 d; at 50 µM; stronger effect = higher value
[16] = H69AR cells + 2 uM doxorubicin, measured here: viability with 2 uM doxorubicin, stronger effect = lower value
[17] = H69AR cells, compound alone cytotoxicity

Receptor tyrosine-protein kinase erbB-2 (Homo sapiens), sequence (P04626 whole entry, looked up): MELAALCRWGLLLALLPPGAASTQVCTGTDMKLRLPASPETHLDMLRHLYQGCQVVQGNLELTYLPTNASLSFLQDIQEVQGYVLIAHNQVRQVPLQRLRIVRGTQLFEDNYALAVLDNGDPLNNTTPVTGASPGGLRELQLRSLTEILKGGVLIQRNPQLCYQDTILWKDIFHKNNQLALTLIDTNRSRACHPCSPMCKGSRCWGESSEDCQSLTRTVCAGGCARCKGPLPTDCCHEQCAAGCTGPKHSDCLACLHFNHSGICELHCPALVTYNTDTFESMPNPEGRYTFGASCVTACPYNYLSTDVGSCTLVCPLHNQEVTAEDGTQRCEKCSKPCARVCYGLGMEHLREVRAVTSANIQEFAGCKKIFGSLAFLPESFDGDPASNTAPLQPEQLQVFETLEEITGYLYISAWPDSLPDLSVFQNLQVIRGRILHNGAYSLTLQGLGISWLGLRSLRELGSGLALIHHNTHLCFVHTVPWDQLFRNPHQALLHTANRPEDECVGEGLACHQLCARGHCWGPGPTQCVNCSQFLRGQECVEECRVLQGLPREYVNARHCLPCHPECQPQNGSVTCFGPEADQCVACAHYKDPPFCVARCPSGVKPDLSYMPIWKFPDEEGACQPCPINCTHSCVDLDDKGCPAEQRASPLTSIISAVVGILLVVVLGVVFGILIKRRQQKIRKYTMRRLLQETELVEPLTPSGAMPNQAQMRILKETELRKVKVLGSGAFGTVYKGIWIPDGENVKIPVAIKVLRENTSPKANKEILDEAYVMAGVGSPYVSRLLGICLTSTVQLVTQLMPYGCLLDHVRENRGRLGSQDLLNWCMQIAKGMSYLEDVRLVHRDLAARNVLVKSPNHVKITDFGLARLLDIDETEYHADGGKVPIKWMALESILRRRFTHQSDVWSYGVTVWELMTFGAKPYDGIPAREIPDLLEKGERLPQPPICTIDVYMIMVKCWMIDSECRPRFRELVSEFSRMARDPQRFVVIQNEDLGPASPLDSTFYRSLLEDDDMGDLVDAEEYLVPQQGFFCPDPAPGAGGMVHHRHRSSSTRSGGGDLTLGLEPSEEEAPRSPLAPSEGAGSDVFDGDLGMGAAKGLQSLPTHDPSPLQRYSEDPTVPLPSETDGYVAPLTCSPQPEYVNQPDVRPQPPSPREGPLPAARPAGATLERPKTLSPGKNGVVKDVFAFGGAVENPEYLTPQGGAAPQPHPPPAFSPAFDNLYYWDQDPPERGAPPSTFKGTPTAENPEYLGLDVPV

In the case of `CCC(C)(NC(=O)c1ccc(=O)[nH]c1)C(=O)NC1CCCC1` (stereo not drawn), the viability [1] is reported as 102%, the Her2 level [2] is reported as 96.5% (inactive) and the viability [3] is reported as 102% (inactive). For the same compound, the viability [4] was 107% (inactive), the viability [5] was 94.1% (inactive) and the differential viability (reversal) ([6]; H69AR cells + 2 uM doxorubicin) was 12.3% (inactive). The viability [6, 16] was 81.8%, the viability [6, 17] was 94.1% and the inhibition [7] was -5.2% (inactive). For the same compound, the inhibition [8] was -0.67% (inactive), the growth inhibition [9] was -11.7% (inactive) and the growth inhibition [10] was -35% (inactive). The viability increase [11] was 0.76% (inactive), the viability [12] was 105% (inactive) and the viability [13] was 97.9% (inactive). The inhibition [14] was 1.92% (inactive) and the RAM network inhibition [15] was 2.77% (inactive).

With `O=C(NCc1ccco1)C1CCN(c2ccc(N3CCOCC3)nn2)CC1` the viability [1] was 86.5%, the Her2 level [2] was 120% (inactive) and the viability [3] was 86.5% (inactive). For the same compound, the viability [4] was 91.4% (inactive), the viability [5] was 83.6% (inactive) and the differential viability (reversal) ([6]; H69AR cells + 2 uM doxorubicin) was 2.94% (inactive). The viability [6, 16] was 80.6%, the viability [6, 17] was 83.6% and the inhibition [7] was -0.53% (inactive). For the same compound, the inhibition [8] was -0.83% (inactive), the growth inhibition [9] was 0.41% (inactive) and the growth inhibition [10] was 5.46% (inactive). For the same compound, the viability increase [11] was -3.71% (inactive), the viability [12] was 95.2% (inactive) and the viability [13] was 97.3% (inactive). The inhibition [14] was 0.935% (inactive) and the RAM network inhibition [15] was 4.7% (inactive).

With `c1ccc(CN2CCN(CCCNc3ccc4nnc(-c5ccccc5)n4n3)CC2)cc1` the viability [1] was 83%, the Her2 level [2] was 78.5% (inactive) and the viability [3] was 83% (inactive). For the same compound, the viability [4] was 50.2% (inactive), the viability [5] was 86.3% (inactive) and the differential viability (reversal) ([6]; H69AR cells + 2 uM doxorubicin) was 55.5% (active). For the same compound, the viability [6, 16] was 30.8%, the viability [6, 17] was 86.3% and the inhibition [7] was 0.13% (inactive). For the same compound, the inhibition [8] was -2.17% (inactive), the growth inhibition [9] was -8.05% (inactive) and the growth inhibition [10] was 5.01% (inactive). For the same compound, the viability increase [11] was -7.78% (inactive), the viability [12] was 50% (inactive) and the viability [13] was 55.5% (inactive). For the same compound, the inhibition [14] was 2.78% (inactive) and the RAM network inhibition [15] was 3.65% (inactive).

For `CCOC(=O)c1ccc(NC(=O)CC2SC(=NC)N(C)C2=O)cc1` (stereo not drawn), the viability [1] was 107%, the Her2 level [2] was 88.5% (inactive) and the viability [3] was 107% (inactive). For the same compound, the viability [4] was 110% (inactive), the viability [5] was 105% (inactive) and the differential viability (reversal) ([6]; H69AR cells + 2 uM doxorubicin) was 16.6% (inactive). The viability [6, 16] was 88.7%, the viability [6, 17] was 105% and the inhibition [7] was -3.03% (inactive). The inhibition [8] was -1.9% (inactive), the growth inhibition [9] was 6.34% (inactive) and the growth inhibition [10] was 11.4% (inactive). For the same compound, the viability increase [11] was -0.46% (inactive), the viability [12] was 101% (inactive) and the viability [13] was 97.8% (inactive). The inhibition [14] was 2.03% (inactive) and the RAM network inhibition [15] was 2.16% (inactive).

In the case of `CC(C)CCNC(=O)Cn1c(NCCC(C)C)nc2c1c(=O)n(C)c(=O)n2C`, the viability [1] is reported as 121%, the Her2 level [2] is reported as 118% (inactive) and the viability [3] is reported as 121% (inactive). The viability [4] was 102% (inactive), the viability [5] was 93.7% (inactive) and the differential viability (reversal) ([6]; H69AR cells + 2 uM doxorubicin) was -0.345% (inactive). The viability [6, 16] was 94%, the viability [6, 17] was 93.7% and the inhibition [7] was 1.73% (inactive). The inhibition [8] was -2.5% (inactive), the growth inhibition [9] was -4.12% (inactive) and the growth inhibition [10] was -0.68% (inactive). For the same compound, the viability increase [11] was -1.31% (inactive), the viability [12] was 98.2% (inactive) and the viability [13] was 92.8% (inactive). The inhibition [14] was 0.94% (inactive) and the RAM network inhibition [15] was -0.63% (inactive).

For `Cc1cc(C)cc(N(CC(=O)Nc2cccc(C)n2)S(=O)(=O)c2c(C)noc2C)c1`, the viability [1] was 88.5%, the Her2 level [2] was 97% (inactive) and the viability [3] was 88.5% (inactive). For the same compound, the viability [4] was 92.3% (inactive), the viability [5] was 85.6% (inactive) and the differential viability (reversal) ([6]; H69AR cells + 2 uM doxorubicin) was 11.8% (inactive). For the same compound, the viability [6, 16] was 73.8%, the viability [6, 17] was 85.6% and the inhibition [7] was -0.64% (inactive). For the same compound, the inhibition [8] was -2% (inactive), the growth inhibition [9] was -12.3% (inactive) and the growth inhibition [10] was -11.5% (inactive). For the same compound, the viability increase [11] was -4.06% (inactive), the viability [12] was 73.4% (inactive) and the viability [13] was 71.9% (inactive). For the same compound, the inhibition [14] was 0.94% (inactive) and the RAM network inhibition [15] was 5.69% (inactive).

In the case of `CCOC(=O)CSc1nnc(Cn2c(=O)sc3ccccc32)n1C`, the viability [1] is reported as 96%, the Her2 level [2] is reported as 94% (inactive) and the viability [3] is reported as 96% (inactive). For the same compound, the viability [4] was 87% (inactive), the viability [5] was 96.7% (inactive) and the differential viability (reversal) ([6]; H69AR cells + 2 uM doxorubicin) was 11.1% (inactive). For the same compound, the viability [6, 16] was 85.5%, the viability [6, 17] was 96.7% and the inhibition [7] was 3.33% (inactive). The inhibition [8] was -2.5% (inactive), the growth inhibition [9] was 1.56% (inactive) and the growth inhibition [10] was 7.89% (inactive). For the same compound, the viability increase [11] was 1.76% (inactive), the viability [12] was 107% (inactive) and the viability [13] was 106% (inactive). For the same compound, the inhibition [14] was 0.27% (inactive) and the RAM network inhibition [15] was 3.51% (inactive).

With `Cn1c(=O)c2c(nc(SCCCC#N)n2Cc2c(F)cccc2Cl)n(C)c1=O` the viability [1] was 102%, the Her2 level [2] was 108% (inactive) and the viability [3] was 102% (inactive). The viability [4] was 91.8% (inactive), the viability [5] was 77.3% (inactive) and the differential viability (reversal) ([6]; H69AR cells + 2 uM doxorubicin) was 61.3% (active). For the same compound, the viability [6, 16] was 15.9%, the viability [6, 17] was 77.3% and the inhibition [7] was -1.33% (inactive). The inhibition [8] was 1.17% (inactive), the growth inhibition [9] was -13.5% (inactive) and the growth inhibition [10] was 5.36% (inactive). The viability increase [11] was -4.16% (inactive), the viability [12] was 89.2% (inactive) and the viability [13] was 86.1% (inactive). For the same compound, the inhibition [14] was 3.15% (inactive) and the RAM network inhibition [15] was 4.98% (inactive).

In the case of `CCC(C)NC(=O)C1c2cc(OC)c(OC)cc2C(=O)N(C)C1c1ccc(OC)cc1` (stereo not drawn), the viability [1] is reported as 96%, the Her2 level [2] is reported as 90% (inactive) and the viability [3] is reported as 96% (inactive). The viability [4] was 108% (inactive), the viability [5] was 108% (inactive) and the differential viability (reversal) ([6]; H69AR cells + 2 uM doxorubicin) was 10.2% (inactive). For the same compound, the viability [6, 16] was 97.6%, the viability [6, 17] was 108% and the inhibition [7] was -8.77% (inactive). For the same compound, the inhibition [8] was -10.2% (inactive), the growth inhibition [9] was -5.75% (inactive) and the growth inhibition [10] was -9.85% (inactive). For the same compound, the viability increase [11] was -1.38% (inactive), the viability [12] was 96% (inactive) and the viability [13] was 95.3% (inactive). The inhibition [14] was 0.92% (inactive) and the RAM network inhibition [15] was 0.81% (inactive).
